Assay results: PubChem BioAssay AID942 (National Center for Advancing Translational Sciences (NCATS), 2007)
Inconclusive results are not listed. Activity calls are given as the source filed them. The call rests on the fitted dose curve.

Experiment: Confirmation Concentration-Response Assay for Anthrax Lethal Toxin Internalization

| Structure (SMILES) | Potency |
| --- | --- |
| COc1ccc2c(c1OC)C(=O)OC2c1ccc(O)cc1 (stereo unspecified) | inactive |
| COc1cc2c(OC(C)=O)c3c(c(-c4ccc5c(c4)OCO5)c2cc1OC)C(=O)OC3 | 39.8 nM (active) |
| Cc1ccc2oc(=O)c3cnn(CC(=O)N4CCN(c5ccccc5)CC4)c3c2c1 | 5010 nM (active) |
| COc1ccc(C2C3=C(COC3=O)Oc3cc4c(cc32)OCO4)cc1OC (stereo unspecified) | inactive |
| COc1cc([C@@H]2c3cc4c(cc3[C@H](O)[C@H]3COC(=O)[C@H]23)OCO4)cc(OC)c1OC | 794 nM (active) |
| Cc1ccc2c(c1)-c1c(cnn1CC(=O)Nc1ccccc1N1CCN(C)CC1)CO2 | 3980 nM (active) |
| O=C(Nc1c(Cl)cc([N+](=O)[O-])cc1Cl)c1cc(Cl)cc(Cl)c1O | 10000 nM (active) |
| O=C(Nc1ccc([N+](=O)[O-])cc1Cl)c1cc(Cl)cc(Cl)c1O | 3980 nM (active) |
| O=C(Nc1ccc([N+](=O)[O-])cc1Cl)c1cc(Br)ccc1O | 794 nM (active) |
| Nc1ccc(NC(=O)c2cc(Cl)ccc2O)c(Cl)c1 | inactive |
| COc1ccc(Cl)cc1C(=O)Nc1ccc([N+](=O)[O-])cc1Cl | inactive |
| COc1ccc2c(c1OC)C(=O)OC2CC(=O)c1ccc2c(c1)OCO2 (stereo unspecified) | inactive |
| Cc1ccc2oc(=O)c3cnn(CC(=O)Nc4ccccc4N4CCN(C)CC4)c3c2c1 | 2000 nM (active) |
| COc1cc2c(O)c3c(c(-c4ccc5c(c4)OCO5)c2cc1OC)C(=O)OC3 | 50.1 nM (active) |
| O=C(Nc1ccc([N+](=O)[O-])cc1Cl)c1ccccc1O | 6310 nM (active) |
| COc1cc([C@@H]2c3cc4c(cc3[C@H](OC(C)=O)[C@H]3COC(=O)[C@H]23)OCO4)cc(OC)c1OC | 794 nM (active) |
